CYP2C19 inhib – blockers of cytochrome P450 2C19 activity – biochemical, luminescence, ADME assay, primary screen; 96,000 tested, 21% active; AID 778, 2007; inhibition, % at 5 µM; CYP2C19 Supersomes, luciferin-H EGE luminescence, 30 min;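 active = CYP2C19 inhibition above a set limit at 5 µM in the primary screen, cut at about 50% in these data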;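 note: plate controls were negative control wells for no effect and 2.5 mM tranylcypromine positive control for full effect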
CYP2C19 activ – human CYP2C19 activators, primary screen, biochemical, luminescence | activation factor at 5 µM | recombinant CYP2C19, luciferin-H EGE luminescence; stronger effect = higher value; 0 = fully inhibited enzyme, 1 = untreated enzyme | AID 1025, 2008 | Cytochrome P450 2C19 (Homo sapiens), P33261 | 96,000 tested, under 10 active;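 active = activation factor of at least 2 at 5 µM in the primary screen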;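 note: 0 = wells with 2.5 mM tranylcypromine and 1 = vehicle-only wells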
sEH inhibitor – soluble epoxide hydrolase inhibitors, primary screen, biochemical, human sEH | Bifunctional epoxide hydrolase 2 (Homo sapiens), P34913 | recombinant human sEH enzymatic activity assay | inhibition, % at 2 µM | 91,000 tested, 0.34% active; in the data active = inhibition above about 80%
CYP2C9 inh – blockers of cytochrome P450 2C9 activity – biochemical, luminescence, ADME assay, primary screen | P11712 | CYP2C9 Supersomes, luciferin-H conversion | inhibition, % at 5 µM | 96,000 tested, 20% active;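 active = blocking of liver enzyme CYP2C9 beyond about 50% at 5 µM, limit read from the data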
Target sequence (P11712 whole entry, looked up): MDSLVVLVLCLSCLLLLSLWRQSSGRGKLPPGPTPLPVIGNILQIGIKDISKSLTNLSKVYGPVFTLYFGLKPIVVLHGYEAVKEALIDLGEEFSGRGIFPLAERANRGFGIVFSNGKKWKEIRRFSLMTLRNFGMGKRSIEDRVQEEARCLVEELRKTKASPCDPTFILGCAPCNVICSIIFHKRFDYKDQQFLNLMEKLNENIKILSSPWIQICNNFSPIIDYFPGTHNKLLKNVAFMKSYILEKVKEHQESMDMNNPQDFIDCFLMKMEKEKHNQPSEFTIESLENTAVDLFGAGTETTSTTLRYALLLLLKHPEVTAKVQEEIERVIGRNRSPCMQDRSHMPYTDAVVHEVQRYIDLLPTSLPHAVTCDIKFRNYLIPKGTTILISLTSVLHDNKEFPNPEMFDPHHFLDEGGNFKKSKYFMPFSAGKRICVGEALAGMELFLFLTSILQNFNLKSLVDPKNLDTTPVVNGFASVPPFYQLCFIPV
CYP2C9 act – human CYP2C9 activators, primary screen, biochemical, luminescence. Cytochrome P450 2C9 (Homo sapiens), P11712. recombinant CYP2C9, luciferin-H conversion; stronger effect = higher value; factor 1 = untreated enzyme, 0 = blocked. activation factor at 5 µM. 96,000 tested, 1.4% active;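 active = activation factor of 2 or more for CYP2C9 at a 5 µM dose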;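 note: 0 = sulfaphenazole-blocked wells and 1 = vehicle-only wells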
sEH activator – soluble epoxide hydrolase activators, primary screen, biochemical, human sEH | Bifunctional epoxide hydrolase 2 (Homo sapiens), P34913 | purified human sEH enzymatic activity, activator screen | activation, % at 2 µM | 91,000 tested, 0.04% active | AID 717, 2007; in the data active = activation above about 37%
An asterisk follows results filed as active; / = not tested or not shown. Most compounds without a hit are left out; they make up all but 27% or so of the library.

SMILES	CYP2C19 inhib	CYP2C19 activ	sEH inhibitor	CYP2C9 inh	CYP2C9 act	sEH activator
COc1cc(-c2c(C#N)c(N)nc3c2c(C)nn3-c2ccc(C)c(C)c2)cc(OC)c1OC	6	0.9	/	26	0.7	/
O=C(O)CC1SC(=Nc2cccc(C(F)(F)F)c2)NC1=O (stereo unspecified)	-1	1	7	-11	1.1	-5
O=C(c1ccco1)N1CCN(C(c2cccs2)c2nnnn2C2CCCCC2)CC1 (stereo unspecified)	45	0.5	/	68*	0.3	/
O=C(Nc1ccc2oc(-c3ccc(Cl)c(Cl)c3)nc2c1)c1ncn[nH]1	5	0.9	0	-6	1.1	-2
COc1ccc(NC(=O)C2CC(=O)NC3=C2C(=O)CC(C)(C)C3)cc1 (stereo unspecified)	-7	1.1	1	-6	1.1	2
Cc1ccccc1CS(=O)(=O)c1nnc([C@H](CC(C)C)NC(=O)OC(C)(C)C)o1	29	0.7	-8	76*	0.2	11
CCOC(=O)c1cnn(-c2c(Cc3ccccc3)c(C)nc3c(-c4ccccc4)c(C)nn23)c1N	-26	1.3	4	1	1	-5
COc1ccccc1N1C(=O)c2ccccc2NC1c1ccncc1 (stereo unspecified)	39	0.6	-2	56*	0.4	0
CCN(CC)C(=O)CN(c1cc2c(cc1OC)oc1ccccc12)S(=O)(=O)c1ccc(C)cc1	15	0.8	-7	14	0.9	9
CCOc1cc(/C=N/n2cnnc2)ccc1O	18	0.8	7	11	0.9	-6
CC(C)(C)C1CCc2c(sc(NC(=O)c3cc(C4CC4)on3)c2C#N)C1 (stereo unspecified)	9	0.9	-6	73*	0.3	8
CCCCc1[nH]c(=O)c(C#N)c2c1CCCC2	8	0.9	1	24	0.8	-1
COc1cc(C)nc(NC(=O)COc2ccc(Cl)cc2C)n1	34	0.7	-13	-3	1	13
COc1ccc(C2N=C(c3ccccc3)C(C)(C)N2O)cc1 (stereo unspecified)	83*	0.2	-16	12	0.9	11
O=C(CSc1nnc(-c2ccccn2)n1Cc1ccco1)Nc1ccc2c(c1)OCO2	-1	1	4	37	0.6	-4
Cc1ccc2nc(-c3cccnc3SCC(=O)N3c4ccccc4CC3C)[nH]c2c1 (stereo unspecified)	8	0.9	8	16	0.8	-8
C=CCOc1ccc(C(=O)N(Cc2ccc(N(C)C)cc2)C2CCS(=O)(=O)C2)cc1 (stereo unspecified)	2	1	-9	15	0.9	8
O=C1CCCN1CCC1CCN(C2CC(=O)N(c3ccc(Cl)cc3)C2=O)CC1 (stereo unspecified)	-18	1.2	-2	-30	1.3	7
Cc1ccc(NC(=S)NNC(=O)c2ccccc2OC(F)F)cc1	23	0.8	9	56*	0.4	-8
C=CCNC(=O)c1ccccc1NC(=O)c1ccccc1	27	0.7	-12	49	0.5	12
O=C(Cn1cccc1)N1CCc2ccccc21	7	0.9	7	-1	1	-6
CCCCOCCCNc1ncnc2c1[nH]c1ccccc12	52*	0.5	2	66*	0.3	-2
COc1ccc(C2c3sc(=O)[nH]c3SC3C4CCC(C4)C23)cc1 (stereo unspecified)	56*	0.4	-2	16	0.8	2
O=[N+]([O-])c1cc(/C=N/O)ccc1Sc1ccccc1	11	0.9	1	67*	0.3	0
Cc1ccc(O)c(NC(=O)CCCC(=O)O)c1	-11	1.1	/	-4	1	/
SMILES	CYP2C19 inhib	CYP2C19 activ	sEH inhibitor	CYP2C9 inh	CYP2C9 act	sEH activator
O=c1[nH]c(CSc2nnc(-c3cccnc3)n2C2CCCCC2)nc2ccccc12	62*	0.4	23	7	0.9	-21
CCN(C(=O)CCc1nc(-c2ccccc2F)no1)c1cc(OC)ccc1OC	94*	0.1	6	94*	0.1	-6
CCOC(=O)c1sc(NC(=O)c2cc3n(n2)C(C(F)(F)F)CC(c2ccccc2)N3)c(C(=O)OCC)c1C (stereo unspecified)	6	0.9	0	27	0.7	-2
O=C(CCCOc1ccc(Cl)cc1)NCC1CCCO1 (stereo unspecified)	9	0.9	4	-8	1.1	-4
ONC(=Nc1ccc(Cl)cc1)c1ccc(Cl)cc1	71*	0.3	/	55*	0.4	/
CCCCC(c1nnnn1Cc1ccco1)N1CCN(c2nc3ccccc3s2)CC1 (stereo unspecified)	95*	0.1	0	91*	0.1	0
CCOC(=O)C(C)Sc1nc(-c2ccc(OC)cc2)nc2c1c(=O)n(C)c(=O)n2C (stereo unspecified)	7	0.9	/	11	0.9	/
CS(=O)(=O)N1CCN(c2ccccc2NC(=O)c2ccc(-c3ccc(Br)cc3)o2)CC1	56*	0.4	-3	71*	0.3	1
COc1ccc(S(=O)(=O)Cc2ccc(C(=O)N3CCCC3)o2)cc1	7	0.9	1	5	0.9	2
CCCc1cc(C(=O)NCCc2ccc(OC)c(OC)c2)no1	94*	0.1	5	68*	0.3	-3
CC(=O)Nc1c(NCC(C)C)c2ccccc2oc1=O	/	/	6	/	/	-4
O=C(Cn1cnc2ccccc2c1=O)Nc1ccc2c(c1)OCCO2	-6	1.1	/	21	0.8	/
O=C(CSCSCC(=O)Nc1ccc2c(c1)OCO2)Nc1ccc2c(c1)OCO2	35	0.6	-3	80*	0.2	2
Cc1ccc(C(O)c2ccncc2)cc1 (stereo unspecified)	72*	0.3	-29	78*	0.2	28
CS(=O)(=O)N1CCN(C(=O)c2ccc(F)cc2)CC1	-8	1.1	7	-24	1.2	-7
O=C(NC1(C(F)(F)F)NC(=O)N(c2ccc(F)c(Cl)c2)C1=O)c1ccncc1 (stereo unspecified)	82*	0.2	0	98*	0	2
